For 20 compounds, AC50 and activity, negative = inhibition results are on record in PubChem BioAssay AID1851 (National Center for Advancing Translational Sciences (NCATS), 2009).

Where “and” joins values, the source holds several entries; their conditions need not be identical. Equal entries are not always repeated. Screen size: about 16,000 compounds; about 2,600 (16%) were called active. Another 20% or so got no clear call; they are omitted. Calls follow the shape of the dose curve; as a rule, active = well fitted curve in the direction sought with a large enough effect; inconclusive = small, poorly fitted or top-dose-only effect, or effect the other way; inactive = no such curve, though single readings can be large or run the other way. Shown is part of a subset that was picked to be rich in actives.
% is scaled to controls: 0 for no effect and ±100 for the full control effect.

For the experiment, the target named is Cytochrome P450 2D6 (Homo sapiens) (UniProt P10635). The experiment is described as follows: Cytochrome panel assay with activity outcomes. The conditions noted are these: recombinant CYP, pro-luciferin dealkylation, luminescence, p450-cyp2d6; series mostly up to 57.1 µM.
Sequence of Cytochrome P450 2D6 (Homo sapiens) (P10635 whole entry, looked up): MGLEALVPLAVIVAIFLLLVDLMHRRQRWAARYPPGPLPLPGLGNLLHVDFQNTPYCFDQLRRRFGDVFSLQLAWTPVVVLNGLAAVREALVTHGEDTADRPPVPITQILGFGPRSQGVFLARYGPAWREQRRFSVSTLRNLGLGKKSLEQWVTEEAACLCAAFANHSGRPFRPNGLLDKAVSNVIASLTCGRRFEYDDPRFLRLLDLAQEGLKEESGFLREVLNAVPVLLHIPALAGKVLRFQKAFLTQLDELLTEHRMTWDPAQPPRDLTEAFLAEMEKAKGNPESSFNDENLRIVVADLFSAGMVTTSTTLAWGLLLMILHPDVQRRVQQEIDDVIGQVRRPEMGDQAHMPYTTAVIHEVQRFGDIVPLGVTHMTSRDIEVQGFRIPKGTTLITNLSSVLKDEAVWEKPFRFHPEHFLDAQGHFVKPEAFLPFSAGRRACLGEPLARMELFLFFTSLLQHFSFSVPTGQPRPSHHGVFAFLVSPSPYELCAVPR
`C=C1C(O)(c2ccccc2)C2CC[N+]1(C)CC2` (stereo not drawn): the AC50 entry was “inactive”.

Take `NCCc1ccc(S(=O)(=O)O)cc1[N+](=O)[O-]`: the activity, negative = inhibition was -0.422% [at 11.4 µM] (inactive). With `NCC1(CC(=O)O)CCCCC1`, the AC50 entry is “inactive”. Take `C[C@@]12CC[C@@H]3[C@H](CCC4=CC(=O)CC[C@]43C)[C@@H]1CC[C@@H]2C(=O)COS(=O)(=O)c1ccc(Br)cc1`: the activity, negative = inhibition was 3.29% [at 11.4 µM] (inactive).

Regarding `Cc1c([C@@H](C)[C@H]2NC[C@H](C)C[C@@H]2O)ccc2c1C[C@@H]1[C@H]2CC=C2C[C@@H](O)CC[C@@]21C`, the activity, negative = inhibition is 9.78% [at 11.4 µM] (inactive). Regarding `C[C@]12CC[C@H](O)C[C@@H]1CC[C@H]1[C@H]2CC[C@]2(C)C(=O)CC[C@@H]12`, the AC50 entry is “inactive”. Still for that read-out and setting: in the case of `Clc1cccc(N2CCNCC2)c1` it was 25.1 µM (active) and 3.98 µM (active); in that of `O=c1c(O)c(-c2ccc(O)c(O)c2)oc2cc(O)cc(O)c12`, “inactive”. Same read-out and setting: for `CCOC(=O)c1c(NC(=O)C(c2ccccc2)c2ccccc2)sc2c1C1CCN2CC1` the value was “inactive”; for `c1ccc(N2CCC3(CCNCC3)CC2)nc1`, 1.26 µM (active). As for `CC(C)CN1CC2(CCN(C(=O)c3ccncc3)CC2)C1`, the AC50 was 3.98 µM (active). Take `C[N+](C)(C)CCCCCCCCCC[N+](C)(C)C`: the AC50 result is “inactive”. The same measure, in the same setting: for `C[C@@H](Cc1ccc(OCC(=O)O)cc1)NC[C@H](O)c1cccc(Cl)c1` the value was 25.1 µM (active). The same measure, in the same setting: in the case of `Cc1cc(C)cc(C(=O)OC2C[C@H]3CC[C@@H](C2)N3C)c1` (stereo partly drawn) it was 0.251 µM (active); in that of `C[n+]1c(/C=C\c2ccc(O)c3ncccc23)[se]c2ccccc21`, 1 µM (active); in that of `N#CCCN`, “inactive”.

On to `C[C@H](CCC(=O)O)[C@H]1CC[C@]2(C)[C@@H]3C(=O)C[C@H]4C(C)(C)[C@@H](O)CC[C@]4(C)[C@H]3C(=O)C[C@@]12C`, for which the activity, negative = inhibition is -4.73% [at 11.4 µM] (inactive). Consider `NS(=O)(=O)c1ccc(-c2ccc([As](=O)(O)O)cc2)cc1`, for which the activity, negative = inhibition is 16.2% [at 11.4 µM] (inactive). As for `COCCNC(=S)N1C2CCC1CC(NC(=O)NC13CC4CC(CC(C4)C1)C3)C2` (stereo not drawn), the AC50 result is “inactive”. For `C[C@@H]1O[C@H](O[C@@H]2CC[C@@]3(C=O)[C@H]4CC[C@@]5(C)[C@@H](C6=CC(=O)OC6)CC[C@@]5(O)[C@@H]4CC[C@]3(O)C2)C[C@H](O)[C@@H]1O`, the AC50 entry is “inactive”.

Broadly, the AC50 is the midpoint of the concentration-response curve, whichever way the signal moves.
